Compounds with a hit are over-represented: about 2.8% of the library has one in this group of screens.
p-CIP stab down: p/CIP-EGFP fusion destabilizers, primary screen, fluorescence, F442A cells; 290,000 compounds, 0.01% hits; 16 h; decrease of EGFP signal, % at 10 µM;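 active = EGFP signal decrease of at least 30% at 10 µM or well 3 SD below plate mean, unless failing retest; inactive = the rest, including hits failing retest or dose response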
Target sequence (Q05BA5 1-1403): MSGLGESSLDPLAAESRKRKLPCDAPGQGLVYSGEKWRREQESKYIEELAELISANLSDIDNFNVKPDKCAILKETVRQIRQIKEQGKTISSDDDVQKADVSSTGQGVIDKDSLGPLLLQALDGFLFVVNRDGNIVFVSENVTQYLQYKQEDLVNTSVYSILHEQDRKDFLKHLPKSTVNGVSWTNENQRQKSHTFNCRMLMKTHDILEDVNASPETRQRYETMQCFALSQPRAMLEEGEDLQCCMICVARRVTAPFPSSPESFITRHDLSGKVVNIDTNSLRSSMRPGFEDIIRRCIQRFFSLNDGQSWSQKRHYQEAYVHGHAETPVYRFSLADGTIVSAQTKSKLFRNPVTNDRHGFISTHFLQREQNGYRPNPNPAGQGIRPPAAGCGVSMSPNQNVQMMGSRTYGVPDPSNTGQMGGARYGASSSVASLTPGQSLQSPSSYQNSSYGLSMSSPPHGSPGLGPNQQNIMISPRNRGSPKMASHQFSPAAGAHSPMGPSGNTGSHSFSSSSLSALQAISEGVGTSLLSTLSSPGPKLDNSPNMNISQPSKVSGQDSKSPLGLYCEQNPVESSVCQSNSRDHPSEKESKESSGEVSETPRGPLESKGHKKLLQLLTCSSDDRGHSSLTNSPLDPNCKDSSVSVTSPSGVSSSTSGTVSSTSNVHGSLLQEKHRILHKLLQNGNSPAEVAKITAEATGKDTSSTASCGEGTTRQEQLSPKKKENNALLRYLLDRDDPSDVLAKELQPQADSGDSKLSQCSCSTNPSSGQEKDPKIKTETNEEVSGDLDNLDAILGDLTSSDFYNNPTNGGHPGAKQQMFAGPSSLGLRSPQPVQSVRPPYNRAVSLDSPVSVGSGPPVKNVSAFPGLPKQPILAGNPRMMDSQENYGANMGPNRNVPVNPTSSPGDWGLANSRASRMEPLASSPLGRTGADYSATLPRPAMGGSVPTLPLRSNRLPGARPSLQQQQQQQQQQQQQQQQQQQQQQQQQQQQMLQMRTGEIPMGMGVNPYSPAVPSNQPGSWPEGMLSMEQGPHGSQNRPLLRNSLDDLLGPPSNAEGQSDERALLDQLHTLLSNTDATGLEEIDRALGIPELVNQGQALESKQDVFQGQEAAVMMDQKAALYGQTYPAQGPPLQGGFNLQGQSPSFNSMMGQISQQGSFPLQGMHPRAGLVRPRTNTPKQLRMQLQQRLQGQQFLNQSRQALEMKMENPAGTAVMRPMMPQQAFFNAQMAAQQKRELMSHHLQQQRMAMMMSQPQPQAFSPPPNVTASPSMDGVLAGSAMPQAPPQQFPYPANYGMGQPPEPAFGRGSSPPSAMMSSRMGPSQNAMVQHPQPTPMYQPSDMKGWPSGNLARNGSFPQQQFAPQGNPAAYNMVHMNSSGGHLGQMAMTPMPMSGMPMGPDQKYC
PolyA inh: polyadenylation inhibitors in yeast reporter cells, primary screen, luminescence, S. cerevisiae | S. cerevisiae SKY197-pL101 polyadenylation reporter, beta-gal luminescence; efflux-impaired pdr1/pdr3 knockout yeast; score 100 = 6 SD above DMSO | activity score, % at 12 µM | 300,000 compounds, 0.02% hits;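 active = lowest replicate activity score at least 50, where 100 means six control SD above control mean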;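 also: yeast exposed to compound for 9 h at 30 °C; higher score means more reporter readthrough which indicates perturbed polyadenylation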
AHR activator: AHR activators, primary screen, cell-based, luminescence, luciferase reporter, human. AHR-responsive luciferase reporter cells. Aryl hydrocarbon receptor (Homo sapiens), P35869. activation, % at 5 µM. AID 2796, 2010. 320,000 compounds, 2.5% hits; in the data active = activation above about 47%;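 also: 0% = vehicle wells and 100% = reference agonist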
Platelet DG rel: inhibitors of platelet dense granule secretion, primary screen, cell-based, MLPCN, human platelets. 300,000 compounds, 0.22% hits. AID 1663, 2009. inhibition, %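 (compounds screened at 7.5 µM in platelet-rich plasma)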. human platelet-rich plasma, SFLLRN dense granule ATP release, luminescence;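 active = mean replicate score, as percent of positive control, at or above 50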
HIF act: HIF pathway transcriptional activators, primary screen, cell-based, U2OS HRE-luciferase, luminescence | U2OS HRE-luciferase reporter; normalized: DMSO 0%, desferrioxamine 100% | activation, % at 7.5 µM (by protocol) | 300,000 compounds, 0.32% hits;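 active = mean activation of at least 10% of the iron chelator positive control signal, with at least half of replicates also reaching 10%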
AHR act confirm: AHR activators, confirmation, cell-based, luminescence, luciferase reporter, human. 2,300 compounds, 87% hits. human cells, AHR-responsive luciferase reporter. shares compounds with AHR activator. activation, % at 9 µM; in the data active = activation above about 49%;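 also: HepG2 hepatoma cells carrying a DRE-driven firefly luciferase reporter; 0% = vehicle wells and 100% = reference agonist wells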
PXR counter: human PXR activators, counter-screen for AHR activator project, cell-based, luciferase luminescence; shares compounds with AHR activator; 2,300 compounds, 88% hits; cell-based PXR reporter; activation, % at 11.6 µM; in the data active = activation above about 11%;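 also: human hepatoma DPX-2 cells expressing full-length human PXR; 0% = DMSO and 100% = reference agonist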
* = called active by the depositor.

`CC(C)c1nnc(NC(=O)COc2ccc3c(c2)OCO3)s1` gave p-CIP stab down -4.3, PolyA inh -2.6, AHR activator 38.5, Platelet DG rel -4.2 and HIF act 0.6.
COc1cc(NC(=O)c2ccc(F)cc2)c(OC)cc1Cl was read as p-CIP stab down -2.1, PolyA inh -2.7, AHR activator 86.4*, Platelet DG rel -12.1, HIF act -0.1, AHR act confirm 102.7* and PXR counter 20.2*.
Screening Cc1occc1C(=O)Nc1sc2c(c1C(N)=O)CCCCC2 returned p-CIP stab down -9.7, PolyA inh -25.6, AHR activator 83.0*, Platelet DG rel -4.3, HIF act 3.5, AHR act confirm 78.6* and PXR counter 48.9*.
`O=C(N/N=C/c1cccc([N+](=O)[O-])c1)c1cccc2cc[nH]c12` gave p-CIP stab down -3.3, PolyA inh -18.4, AHR activator 19.3, Platelet DG rel -3.1 and HIF act 1.1.
For O=C(NCCC(=O)N1CCc2ccccc21)c1ccco1 the results were p-CIP stab down -15.5, PolyA inh 6.8, AHR activator 4.5, Platelet DG rel -5.2 and HIF act 1.9.
O=C(CSc1nnc(-c2cccc(Br)c2)o1)N1CCNC1=O was read as AHR activator 10.3.
Screening OCCC#Cc1c(-c2ccsc2)sc2ccccc12 returned p-CIP stab down 2.4, PolyA inh -6.5, AHR activator 85.8*, Platelet DG rel -0.5, HIF act -0.9, AHR act confirm 62.0* and PXR counter 12.9*.
For CNc1sc(C(=O)c2cccs2)c(N)c1-c1nc2ccccc2s1 the results were p-CIP stab down 7.7, PolyA inh -7.2, AHR activator 89.2*, Platelet DG rel 6.7, HIF act 3.4, AHR act confirm 119.5* and PXR counter 81.7*.
`COc1cc(-c2csc(NC3CCCCC3)n2)cc(OC)c1OC` gave p-CIP stab down -8.1, PolyA inh -17.8, AHR activator 80.7*, Platelet DG rel 1.8, HIF act -0.1, AHR act confirm 50.1* and PXR counter 37.1*.
Cn1c(/C=C/c2cccc([N+](=O)[O-])c2)nc2ccccc2c1=O was read as p-CIP stab down 0.3, PolyA inh -23.2, AHR activator 92.9*, Platelet DG rel -0.8, HIF act -0.8, AHR act confirm -0.4 and PXR counter 11.7*.
Screening O=C(NC1CCCC1)c1cc2c(ccc3ccccc32)o1 returned p-CIP stab down -3.4, PolyA inh 5.9, AHR activator 112.1*, Platelet DG rel -13.9, HIF act 2.3 and AHR act confirm 66.1*.
Screening CCN(CC(=O)Nc1ccccc1OC)C(=O)CSCC(=O)Nc1ccc(OC)cc1 returned PolyA inh -3.5, AHR activator 8.1, Platelet DG rel 1.6 and HIF act -0.7.
`CN(C)C(=O)COc1ccc(Br)cc1` gave p-CIP stab down -1.0, PolyA inh -8.8, AHR activator -2.5, Platelet DG rel 3.2 and HIF act 0.0.
COc1ccccc1CNC(=O)CSc1ccc(C(=O)Nc2ccccc2OC)cc1[N+](=O)[O-] was read as p-CIP stab down 7.5, PolyA inh -3.8, AHR activator 89.7*, Platelet DG rel -11.0, HIF act -0.3, AHR act confirm 85.2* and PXR counter 104.9*.
Screening CCC(C)c1ccccc1NC(=O)COC(=O)c1ccc(N2CCCC2)c([N+](=O)[O-])c1 (stereo unspecified) returned p-CIP stab down 3.4, PolyA inh 2.8, AHR activator -1.0, Platelet DG rel 10.6 and HIF act -0.1.
Cc1ccc2cc3c(NC(=O)CC(C)C)nn(C)c3nc2c1 was read as p-CIP stab down -1.4, PolyA inh 6.8, AHR activator 103.0*, Platelet DG rel -6.3, HIF act 0.1 and AHR act confirm 72.5*.
CN1CCc2c(sc3c2C(=O)NC(c2cccs2)N3)C1 (stereo unspecified) was read as p-CIP stab down 2.9, PolyA inh -6.8, AHR activator 85.1*, Platelet DG rel 5.9, HIF act 0.9, AHR act confirm 91.8* and PXR counter 36.5*.
For O=C(Nc1ccccc1C(=O)N/N=C/c1ccc(O)cc1)c1ccccc1 the results were p-CIP stab down -7.0, PolyA inh -11.8, AHR activator 102.6*, Platelet DG rel 124.0*, HIF act 2.3, AHR act confirm 88.3* and PXR counter 28.3*.
Cc1ccccc1NC(=O)/C(C#N)=C\c1ccsc1 was read as p-CIP stab down -6.4, PolyA inh -16.7, AHR activator 83.6*, Platelet DG rel 1.2, HIF act 0.3, AHR act confirm 49.6* and PXR counter 62.3*.
CSCC[C@@H](CO)NC(=O)c1ccc2nc(C3CCCCC3)oc2c1 was read as p-CIP stab down -3.5, PolyA inh 0.8, AHR activator 0.6, Platelet DG rel -0.8 and HIF act -0.8.
Screening O=C(N/N=C/c1c[nH]c2ccccc12)c1cc(Cl)ccc1O returned p-CIP stab down 2.6, PolyA inh 2.0, AHR activator 148.5*, Platelet DG rel -4.2, HIF act -8.1, AHR act confirm 113.4* and PXR counter 4.5.
For O=C(Cn1c(NCCCO)nc2ccccc21)c1ccc(Cl)cc1 the results were p-CIP stab down 12.4, PolyA inh 1.0, AHR activator 4.7, Platelet DG rel -8.3 and HIF act -11.6.
Screening CC(C)(C)NNC(=S)Nc1cccc(C(F)(F)F)c1 returned p-CIP stab down -1.8, PolyA inh 5.2, AHR activator -0.9, Platelet DG rel -0.1 and HIF act 3.9.
CNC(=O)NNC(=O)c1nc(-c2ccccc2)c(C)o1 was read as p-CIP stab down -6.7, PolyA inh 6.8, AHR activator 0.1, Platelet DG rel -21.3 and HIF act -0.6.
`Cc1cccc(NC(=S)/N=C(\N)Nc2nc(C)c3cc(C)ccc3n2)c1` gave p-CIP stab down -5.3, PolyA inh -22.5, AHR activator -10.8, Platelet DG rel -1.4 and HIF act 0.9.
Screening C=CCNC(=O)C1CCN(S(=O)(=O)c2ccc3ccccc3c2)CC1 returned p-CIP stab down 1.6, PolyA inh -23.9, AHR activator 0.4, Platelet DG rel -6.7 and HIF act 0.2.
Nc1c(Cl)cc(-c2csc(N3CCCC3c3nc4cc(Cl)c(N5CCCCC5)cc4n3CCCO)n2)cc1Cl (stereo unspecified) was read as PolyA inh 27.5, AHR activator 85.9*, Platelet DG rel -0.9, HIF act 0.9, AHR act confirm 85.7* and PXR counter 196.8*.
